target: Shiga toxin 2 (Escherichia coli O157:H7) (UniProt P09385+P09386); assay: E. coli 0.157:H7 Shiga Toxin SOP - stx2 screening assay; assay type: functional; set-up: scale not given: direction of the effect not stated beside the values; conditions: 30 µM

| Structure (SMILES) | Percent Effect |
| --- | --- |
| CC(C)N1CCc2c(C#N)c(NCc3ccco3)n3cnnc3c2C1 | -4.38% |
| CS(=O)(=O)N1CCC(Oc2ccc(C(=O)N3CCSCC3)cc2Cl)CC1 | 11.9% |
| CCCn1[nH]cc/c1=N\C(=O)CN1CCc2cnc(CC)nc2C1 | -6.51% |
| COCC1CN(Cc2ccsc2)Cc2nn(C)cc21 (stereo not given) | -13.1% |
| Cc1cc(=O)n2ncnc2n1CC(O)c1cc(F)ccc1F (stereo not given) | 1.57% |
| NC(=O)C1CCN(c2nc3nccc(-c4ccccn4)c3c(=O)[nH]2)CC1 | 2.69% |
| Cc1ncsc1C(=O)NCCn1nc(C2CCNC2)c2cccnc21 (stereo not given) | -7% |
| O=C(c1nc(COc2ccc3c(c2)OCO3)no1)N1CCCC1 | -63.7% |
| COCc1ccccc1CNc1nnc(C)c(C)c1C#N | 29.7% |
| Cc1ccsc1CNC(=O)Cc1c(C)nc2c(c1C)c(=O)[nH]n2C | 23.7% |
| COc1ccc(CS(=O)(=O)CC(=O)NCC2CC2)cc1F | -12.5% |
| COc1cccc(N2CCN(Cc3ccc(NC(C)=O)cc3)CC2=O)c1 | -2.21% |
| CC(C)COC(C)C(=O)NCc1ccc(N(C)C)cc1 (stereo not given) | -8.68% |
| CCCNC(=O)CNC(=O)CCc1ccccc1Br | -0.75% |
| O=C1CC(c2cccc(O)c2)c2sc(C(=O)O)c(-c3ccccc3)c2N1 (stereo not given) | -24.7% |
| Cc1ccc(CC(=O)N2Cc3nccn3CC(CN(C)C)C2)cc1 (stereo not given) | 5.05% |
| CCCOc1ccc(CNC2CCCc3c2cnn3CC)cc1OC (stereo not given) | -22.9% |
| O=C(NCCN1CCCCCC1=O)c1n[nH]c(=O)c2ccccc12 | -6.19% |
| CCc1nc(C2CCCN(C(=O)c3ccc(OC(C)C)nc3)C2)no1 (stereo not given) | 17.3% |
| CCS(=O)(=O)N1CCc2c(CN(C)Cc3ccco3)cncc2C1 | -1.96% |

| Structure (SMILES) | Percent Effect |
| --- | --- |
| O=C(O)CCc1cccc(C2CCCN2Cc2ccc(F)c(F)c2)n1 (stereo not given) | 2.71% |
| O=C(NCCc1coc(-c2ccc(F)cc2)n1)NC1CCC(O)CC1 (stereo not given) | -24.9% |
| CCc1n[nH]c(C2CN(Cc3nccn3CC)CCO2)n1 (stereo not given) | -10.4% |
| CCN(CC)C(=O)CCn1ncc2c(Cl)cccc21 | -23.7% |
| Cn1cc(CN2CCC3(CC(=O)N(c4ccc5c(c4)OCO5)C3)C2)cn1 (stereo not given) | -15.8% |
| O=C(NCCNc1ncccn1)c1ccc(-c2ccco2)[nH]c1=O | 10.7% |
| CC(NC(=O)NCCCn1ccnc1)c1ccc2c(c1)OCCCO2 (stereo not given) | 20.4% |
| Cc1ccc(CN2CC[C@H]3OCC[C@@H](c4nc(C)no4)[C@H]3C2)cc1 | 8.54% |
| Cc1nc(CNCC2CCCN2c2cccnn2)cs1 (stereo not given) | 15.4% |
| Cn1cnc(S(=O)(=O)N2CCN(Cc3ccco3)CC2)c1Cl | 13.8% |
| CC(NC1(CNC(=O)Cn2cccn2)CCOCC1)c1ccccc1 (stereo not given) | 10.6% |
| Cc1c(C2CCCN(C(=O)C3CC3)C2)n2c(nc1=O)CCC2 (stereo not given) | 10.2% |
| O=C(c1cccc(OC2CCCC2)c1)N1CCCC(n2cncn2)C1 (stereo not given) | 16.8% |
| Cc1cc(-c2cnc(N3CCCC(C)C3)nc2-c2cccnc2C)on1 (stereo not given) | -30.1% |
| Cc1nc(COCc2cnc3n2CCN(C2CCC2)C3C)cs1 (stereo not given) | -5.21% |
| CCc1csc(C2CCCN(C(=O)c3cnn(CC)c3)C2)n1 (stereo not given) | -7.95% |
| O=C(Cc1cccs1)NC1CCN(c2cccc(F)c2)CC1 | -14.1% |
| CC(NC(=O)NCCCc1n[nH]c(N)c1C#N)c1cccs1 (stereo not given) | -34.7% |
| O=C(CSc1ncccn1)N1C[C@H]2CC[C@@H]1CN(Cc1ccncc1)C2 | -26.2% |
| CNc1nc(CNC(=O)Nc2cccc(F)c2)cs1 | -9.25% |
